# NOD2 RIPK2 PPI = NOD2-RIPK2 protein interaction inhibition. CHO BLA complementation NOD2-RIPK2, CCF4 ratio. inhibition, % at 4.98 µM. 0.38% of 360,000 active. AID 624267; in the data active = inhibition above about 21%;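 note: 0% = vehicle only and 100% = reference blocker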
# Target sequence (O43353 whole entry, looked up): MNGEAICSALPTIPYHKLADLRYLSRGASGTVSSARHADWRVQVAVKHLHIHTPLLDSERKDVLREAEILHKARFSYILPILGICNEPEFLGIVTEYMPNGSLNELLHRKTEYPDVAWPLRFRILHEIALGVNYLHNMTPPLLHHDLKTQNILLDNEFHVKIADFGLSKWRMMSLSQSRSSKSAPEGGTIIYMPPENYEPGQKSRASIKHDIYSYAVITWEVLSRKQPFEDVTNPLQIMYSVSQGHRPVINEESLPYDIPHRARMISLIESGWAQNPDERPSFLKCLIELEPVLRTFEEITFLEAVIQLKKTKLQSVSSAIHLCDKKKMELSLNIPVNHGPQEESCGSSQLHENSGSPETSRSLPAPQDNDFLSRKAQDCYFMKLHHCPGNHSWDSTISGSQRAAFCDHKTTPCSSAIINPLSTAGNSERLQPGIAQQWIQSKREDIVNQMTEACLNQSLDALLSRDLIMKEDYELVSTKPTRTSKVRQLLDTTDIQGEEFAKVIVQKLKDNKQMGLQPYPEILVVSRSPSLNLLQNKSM
# ABHD5 PLIN5 PPI = blocks binding of human ABHD5 to perilipin-5. Q00G26+Q8WTS1. Split G. princeps luciferase complementation, luminescence, 4 h. inhibition, % at 4 µM. 0.78% of 360,000 active. AID 602281;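 active = inhibition above the mean inhibition across every tested compound plus 3 SD, cut at about 22% in these data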;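 note: 0% = DMSO only wells and the 100% control is not disclosed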
# m5-HT2A agonist = agonists of mouse serotonin 5-HT2A receptor (HTR2A); CHO-K1 mHTR2A beta-arrestin complementation, luminescence; percent of 30 µM serotonin response; activation, % at 7.6 µM; 0.66% of 360,000 active;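 active = activation above a run cutoff, the mean activation of all tested compounds plus 3 SD, cut at about 14% in these data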;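 note: 0% = plate median of compound wells and 100% = 30 µM serotonin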
# TLR4-MyD88 BLA = TLR4-MyD88 interaction inhibition in cells. inhibition, % at 8.4 µM. 0.18% of 200,000 active. O00206+Q99836. HeLa CL3-4 TLR4/MyD88 BLA complementation, FRET ratio; in the data active = inhibition above about 25%;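 note: 0% = vehicle and 100% = reference inhibitor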
# CRFR2-BP antag = blocks CRF-induced signaling of the CRF-BP/CRF-R2 complex; HEK293 CRF-R2/CRF-BP, CRF-induced calcium fluorescence; inhibition, % at 11.8 µM; 0.59% of 350,000 active;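 active = inhibition of the ligand-induced calcium signal above about 50% at the single tested concentration, limit read from the data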
# TLR9-MyD88 block = TLR9-MyD88 interaction inhibition | Q9NR96+Q99836 | inhibition, % at 4.98 µM | CHO BLA complementation TLR9-MyD88, CCF4 FRET ratio | 0.21% of 340,000 active | AID 504734;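 active = inhibition above the mean over all tested compounds plus 3 SD, cut at about 21% in these data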;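 note: 0% = DMSO only wells and 100% = clavulanate BLA inhibitor control wells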
# ABHD5 PLIN5 conf = ABHD5-PLIN5 interaction inhibition, confirmed. AID 651612. 67% of 2,200 active. inhibition, % at 4 µM. biochemical ABHD5-PLIN5 interaction, luminescence. shares compounds with ABHD5 PLIN5 PPI; in the data active = inhibition above about 23%;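 note: 0% = DMSO vehicle wells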
# HNF4 split-luc = active in HNF4 split-luciferase counter-screen for ABHD5-PLIN5 inhibitors. shares compounds with ABHD5 PLIN5 PPI. HNF4 dimerization, luminescence, biochemical. inhibition, % at 4 µM. 77% of 2,200 active. AID 651674;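 active = mean inhibition across replicate wells exceeding the computed hit threshold, cut at about 13% in these data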;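 note: light from luciferase halves that rejoin when HNF4 fusion proteins dimerize; 0% = DMSO only wells and the 100% control is not given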
# Active calls of the source: *; / = not tested or not shown. In the library only some 2.4% were active in any assay of this set; here they are far more common.
SMILES,NOD2 RIPK2 PPI,ABHD5 PLIN5 PPI,m5-HT2A agonist,TLR4-MyD88 BLA,CRFR2-BP antag,TLR9-MyD88 block,ABHD5 PLIN5 conf,HNF4 split-luc
COC(=O)C(=Cc1ccc(-c2ccsc2C(=O)OC)o1)C(=O)OC,9,23*,-2,/,-1,-7,24*,37*
Cc1cc(/C=C2\NC(=S)N(C)C2=O)ccc1N1CCCC1,18,-1,-1,23,-343,16,/,/
Cc1ccc2c(c1)/C(=C/c1ccc(F)cc1)C(=O)N2,4,34*,-4,/,-14,2,45*,36*
Cc1ccc(S/C=C\C(=O)c2ccccc2)cc1,-12,31*,-3,0,-7,-4,48*,33*
O=C(OCc1ccccc1)N1CCC2CC1c1ccc(N3CCN(Cc4ccc5c(c4)OCO5)CC3)cc12 (stereo not given),-2,-14,-5,/,/,/,/,/
CC(C)Oc1cccc(C(=O)Nc2nnc([C@@H]3C[C@H](O)[C@@H](CO)O3)s2)c1,-5,4,0,/,/,/,/,/
Cc1cc2nc(C(C)(C)C)c(Cc3cccc(F)c3)n2c(C)c1Br,6,-11,0,/,/,/,/,/
C(=C\c1ccccc1)/CSc1nnc(-c2ccncc2)n1Cc1ccco1,0,16,3,2,39,-5,/,/
Cc1ccccc1NC(=O)CNC(=O)N1CC(=O)Nc2ccccc21,-3,4,-3,/,31,3,/,/
CC(C)(C)NC(=O)C(C1CC1)n1c(=O)c(-c2ccco2)nc2ccccc21 (stereo not given),-11,51*,7,/,/,/,73*,23*
Cc1sc2ncnc(Sc3ccccc3C(=O)Nc3ccc(Br)cc3)c2c1C,1,-17,-2,7,2,-4,/,/
CC(=O)Nc1ccc(NC(=O)c2ccco2)cc1,1,5,-3,8,2,-6,/,/
C#CCOCCOCCOCCNc1nc(N2CCN(C(=O)CCCCCCCCCCNC(=O)Cn3cc(CCCCCN)nn3)CC2)nc(N2CCN(C(=O)CCCCCCCCCCNC(=O)Cn3cc(C[C@@H](C)O)nn3)CC2)n1,9,47*,11,/,-23,3,5,-14
CC1=C(C(=O)N2CCOCC2)CC(CC(=O)NC2CC2)C(=O)N1Cc1ccc(F)cc1 (stereo not given),-1,2,5,/,/,/,/,/
CC1=CC(C)(C)Nc2ccc(OC(=O)c3ccco3)cc21,12,67*,1,21,19,3,91*,91*
COc1ccccc1-c1cc(SC)c(C#N)c(=O)o1,1,67*,-1,6,-1,-2,89*,93*
COC1=C(Nc2ccc(O)cc2)C(=O)c2ccccc2C1=O,-5,-8,-1,-8,31,-5,/,/
O=C(Cn1nc(CNc2ccc(Cl)cc2)[n+]2c1CCCCC2)c1ccccc1,-2,25*,-5,3,-11,2,13,4
O=C(/C=C/[C@H]1O[C@@H](n2ccc(=O)[nH]c2=O)[C@H](O)[C@@H]1O)NCc1ccco1,3,4,-4,/,/,/,/,/
O=C(NCc1ccncc1)C(=O)NCC1OCCN1S(=O)(=O)c1ccccc1 (stereo not given),-3,5,0,/,-4,0,/,/
COc1ccc([C@H]2CC(=O)C=C(/C=C/Cc3ccccc3)C2)cc1,12,26*,1,/,1,2,38*,32*
O=C(Nc1ccc[n+](CC(=O)c2cccc3ccccc23)c1)c1ccccc1,2,24*,-1,-16,-31,0,18,7
CC1=C(C(=O)N(C)C)CC(CC(=O)NCC2CCCCC2)C(=O)N1Cc1ccc(F)cc1 (stereo not given),5,-2,1,/,/,/,/,/
Cc1cc(C)c2nc(NNC(=O)c3ccc(S(=O)(=O)N4CCCC(C)C4)cc3)sc2c1 (stereo not given),1,23*,13,9,-30,2,59*,/
CSCCC(c1nnnn1-c1c(C)cccc1C)N1CCN(C/C=C/c2ccccc2)CC1 (stereo not given),-9,5,-7,/,/,/,/,/
SMILES,NOD2 RIPK2 PPI,ABHD5 PLIN5 PPI,m5-HT2A agonist,TLR4-MyD88 BLA,CRFR2-BP antag,TLR9-MyD88 block,ABHD5 PLIN5 conf,HNF4 split-luc
COc1ccc(C(=O)N2CCCC(c3cc(C(=O)Nc4ccccc4)no3)C2)cc1 (stereo not given),-2,-3,0,/,/,/,/,/
COc1ccc(S(=O)(=O)N2CCCCCC2)cc1Br,-10,1,0,2,-5,-10,/,/
Cc1ccc(/C=C/C(=O)NCc2cccs2)o1,-9,24*,4,5,2,3,14,18*
O=C(Nc1nc(OCCN2CCCC2=O)cnc1/C=C\c1ccccc1)c1cc2ccccc2s1,-1,-1,-3,/,/,/,/,/
Cc1ccc(Cn2c(=S)[nH]c3ccc(N4CCOCC4)cc3c2=O)o1,-4,31*,0,12,-9,6,43*,91*
CCOc1cccc(=O)c2c(C)n(Cc3ccco3)c(C)c12,-3,24*,-2,-19,3,3,29*,55*
Nc1nnnn1/N=C/C(Br)=C/c1ccccc1,21,28*,0,11,-10,-2,54*,51*
CC1(C(=O)NS(=O)(=O)c2ccccc2C(F)(F)F)CCN1C(=O)CCC1CCCC1 (stereo not given),14,-3,6,/,/,/,/,/
Cc1cccc(NC(=O)c2nc[nH]c2C(=O)N[C@H](C)CO)c1,2,1,0,/,-1,-1,/,/
O=C(CSc1ccc(Cl)cc1)N1N=CCC1c1ccccc1 (stereo not given),14,-1,-4,/,-3,-12,/,/
COc1ccc(/C=C2\COc3ccccc3C2=O)cc1OC,6,33*,2,-6,25,-16,76*,71*
Cc1cccc(C)c1NC(=O)C(c1ccncc1)n1c(=O)c(-c2ccco2)nc2ccccc21 (stereo not given),-9,56*,4,/,/,/,23*,12
CC(=O)CC1N(S(=O)(=O)c2ccc(C)cc2)c2ccccc2N1S(=O)(=O)c1ccc(C)cc1,-9,5,7,/,/,/,/,/
CCCn1nc2cc(C(=O)N(CC)c3ccc(OC)cc3)ccc2c1OCC,-4,71*,-5,7,3,3,3,0
